Data on 40 sequences can be found in the supplement of paper PMC6555819.

This assay concerns VDR:RXRa (NR concentration 270 nM, RXRa partner concentration 90 nM). The experiment in a line: PBM binding z-score (relative to random genomic background probes); higher = stronger binding; sequences stand for … in GC…GCGATTGACAGCGTAGAATGAAGG
Here is the method:
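Protein-binding microarray (Agilent 4x180K custom design, double-stranded 60-nt probes: 5' GC cap, 34-nt variable region, 24-nt constant primer region; full probe sequence given). Purified or IVT nuclear receptor:RXRα heterodimers (3:1 NR:RXRα, mostly 270:90 nM) or homodimers were incubated for 1 h in PBS with 2% milk and no ligand, then detected with Alexa488 antibodies. Fluorescence from o1-orientation probes (~5 replicates averaged) was converted to z-scores against 500 random hg19 background probes. Variable regions are seed direct-repeat (DR0–DR5) sites, all their single-nucleotide variants and half-site ablations.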
The sequence GCTACAGGGTCAGCTAGAGGCCAGAGTATGGAAA showed a PBM binding z-score of 3.35. As for GCTAGCATGCCATTTGGGTCACTCAATGACGGGC, the PBM binding z-score was determined as 0.372.

Consider GGAACGAGGGCAAGTTGATCGCAGAGTTTGATGG, for which the PBM binding z-score stood at 0.673. In turn, TCTAGTTGGTCACGCAGGTCACACACGACGGGTA returned a PBM binding z-score of 4.01. In the case of ACAGACAGGTGATGAAGGTAGCTCAGGCTATCAT it was -0.287; in that of CAAACTAGGTCGAAGGTCAAAGTCGAGCCAACCA, 4.45; in that of ACTATTAGTTGAGACGAGGGCAACCGCTAGGTTG, 0.628. Regarding CAAACTAGGACAAAGGTCAAAGTCGAGCCAACCA, the PBM binding z-score stood at 4.93. As for CCTACTTGGCCACGAAAGGTCATTGATTCAGTGA, the PBM binding z-score is 4.14. In the case of CCTCGGAGGACAGAAGTTCAGAGCTGTCCGCTTT it was 0.197; in that of CCTTACGGGTCATTGACAGGTTATAGCATTTGGA, 4.11; in that of AGTCAAAGTTGACTAGGTAACGTAAGATTCAGCT, 0.000813.

CTACTAAGGTGAACAAGGTCGTTGATTACTATTC gave a PBM binding z-score of 6.38. In the case of TCTTGTAGATCAGGAGGTTAAGAAAGCTGGCCAA it was 0.556; in that of GCTAGTTGGTCAGTAAAAGGGCACACACCGGTCG, 0.0154; in that of CCGACTGGGGCAGAAAGGTTACCTTACCATCCGG, 0.875. As for TAGCCTAGGTCATGCGAGCCAGTATAGTGTCGGC, the PBM binding z-score is 1.92.

CCGACTGGGGCATAAGGTCACCATAAGCCAGCCC displayed a PBM binding z-score of 3.15. In the case of AGAATGTGGTTATACGTAGATCAGGGAAGAAAGT it was 0.0519; in that of AGAACGAGGGCACGCTGAGTTGATAGCCGAGTAG, 2.07; in that of CCTACTGGGCCAAAGTCATTGATCAGTCAAAGCA, -0.45. With AGAATGAGGTTATTAAAATCAGGGAATTGCGGTC, the PBM binding z-score is 0.984. ATCTCTAGGTAACACGTTCAGTGAAAGAGAGGAC: the PBM binding z-score is 0.339. In the case of ATATGTAGCTTAGCTGGGGTCATTCAGACTAGGC it was 4.78; in that of CGAACAAGGTCAGAACAGGACAGTGAAGGATGAT, 3; in that of CCTTAAGGGTCACTCCAGGTTATAGCATCGGAGT, 5.13. For the sequence TCGAGTAGGTTACCAATGGGGCATTCTGCTTTCT, the PBM binding z-score is -0.0796. With ACTAGCAGGCCAAGGGTCACTCAGGATTAGTCCG, the PBM binding z-score was found to be 3.03. The value for TCATATAGGTAAACAGGTAAAAGTCCGTAAGTTA was 1.29; that for ATCGAAAGGTCTTGAGGTGAGTATACAGAAAGGC was 0.496. In the case of TCGAGTAGGTTACCAATAGGGCATTCAGCTTTCT it was 0.152; in that of ACTATTAGATGAGACGAGGGCAACCGATAGGTTG, 0.421; in that of TCTCGGAGGACACGAAGGTCAGAGCTTTCCAGAG, 2.3. In the case of CTCGAAAGGTCGTGCTCAGTTGAGTATACCAAAC it was 3.59; in that of CCAGACAGGTGAATGGTAACTCAGTCTGGTACGC, -0.231. Sequence CGAACTAGGTCAAGGACAGTGTATCTCCGCACGC came in with a PBM binding z-score of 1.78.

In turn, TCACCAAGGTGAAAGGTCGTTGATGCACGCCTTG showed a PBM binding z-score of 3.17. In the case of ATCGAAAGGTCGAAGGTGTGTATACCCACCCGAA it was 2.43; in that of CCTTACGGGTCACGAGGTTATACCACGACGAGCG, 5.37; in that of TGGATGAGGTTAAAGATCAGGGAACGTGGCGTCG, 2.32.
